Results published in PubChem BioAssay.
The source made the active and inactive calls.

Tests used:
[1] = small molecules captured by biotinylated probe aFSTL3 – biochemical, small-molecule microarray, fluorescence 635/667, stem cell growth factor project, primary screen (AID 1064); conditions: higher = more signal;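 note: measures binding of the biotinylated anti-FSTL3 antibody to printed compounds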
[2] = binders from COS7 lysate, DM2A8 probe, primary screen, torsin A project, cell lysate, small-molecule microarray, fluorescence 635/667 (AID 1065); conditions: higher = more signal, COS7 lysate expressing mutant human TOR1A
[3] = small molecules captured by biotinylated probe aFGF2 – biochemical, small-molecule microarray, fluorescence 635/667, stem cell growth factor project, primary screen (AID 1067); conditions: higher = more signal;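 note: measures binding of biotinylated aFGF2 protein to printed compounds on slides; z-score merges feature fluorescence and signal-to-noise across triplicate slides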
[4] = small molecules captured by biotinylated probe aFGF10 – biochemical, small-molecule microarray, fluorescence 635/667, stem cell growth factor project, primary screen (AID 1071); conditions: higher = more signal;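 note: score merges 667 nm spot intensity and signal to noise from triplicate slides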
[5] = target: Neurogenic locus notch homolog protein 2 (Homo sapiens) (UniProt Q04721); experiment: small molecules binding Notch2 protein – biochemical, small-molecule microarray, 635 nm fluorescence, stem cell growth factors, primary screen (AID 1073); conditions: higher = more signal
[6] = target: Pro-neuregulin-1, membrane-bound isoform (Homo sapiens) (UniProt Q02297); experiment: small molecules binding neuregulin-1 protein – biochemical, small-molecule microarray, fluorescence 635/667, psychiatric disease protein project, primary screen (AID 1075); conditions: NRG1 binding, 635 nm fluorescence, higher = more signal;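 note: score combines 667 nm spot fluorescence with signal to noise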
Chain of Pro-neuregulin-1, membrane-bound isoform (Homo sapiens) (Q02297 whole entry, looked up, the tested form may be a part, canonical isoform): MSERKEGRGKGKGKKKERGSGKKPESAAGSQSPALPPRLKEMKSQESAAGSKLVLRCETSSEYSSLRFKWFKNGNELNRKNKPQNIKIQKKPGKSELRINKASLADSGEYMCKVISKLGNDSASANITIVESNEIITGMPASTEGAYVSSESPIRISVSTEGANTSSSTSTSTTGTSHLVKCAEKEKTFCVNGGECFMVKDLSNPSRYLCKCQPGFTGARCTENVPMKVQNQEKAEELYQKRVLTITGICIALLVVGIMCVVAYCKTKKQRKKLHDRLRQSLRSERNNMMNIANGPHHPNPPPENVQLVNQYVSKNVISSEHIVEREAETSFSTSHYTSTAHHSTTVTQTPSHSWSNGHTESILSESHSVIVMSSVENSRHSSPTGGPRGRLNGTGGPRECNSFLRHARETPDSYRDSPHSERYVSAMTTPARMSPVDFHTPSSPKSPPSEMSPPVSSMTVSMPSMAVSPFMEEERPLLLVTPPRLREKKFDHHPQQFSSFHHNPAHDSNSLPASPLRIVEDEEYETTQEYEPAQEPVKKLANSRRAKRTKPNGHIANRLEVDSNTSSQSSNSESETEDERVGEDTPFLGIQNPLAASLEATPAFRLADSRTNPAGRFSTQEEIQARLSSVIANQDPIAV

[7] = test system: Neuregulin-1 EGF-like domain; experiment: small molecules binding NRG1 EGF domain – biochemical, small-molecule microarray, 635 nm fluorescence, primary screen (AID 1081); conditions: higher = more signal;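 note: binding of the protein to compounds printed on small-molecule microarray slides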
[8] = FRG1 expression reporter modulators in myotubes – cell-based, C2C12 myotubes, firefly/Renilla luciferase, luminescence, FRG1 inhibition for FSHD, primary screen (AID 1084); conditions: FRG1 promoter luciferase, higher = more signal, called active from +8 up or from −8 down
[9] = small molecules captured by biotinylated probe aFST – biochemical, small-molecule microarray, fluorescence 635/667, stem cell growth factor project, primary screen (AID 1086); conditions: higher = more signal;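 note: score merges 667 nm fluorescence with signal-to-noise of each printed compound spot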
[10] = binders of probe aHhip on microarray, primary screen, stem cell growth factor project, biochemical, small-molecule microarray, fluorescence 635/667 (AID 1087); conditions: higher = more signal;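 note: score merges spot fluorescence at 667nm with spot signal to noise ratio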
[11] = test system: PRMT1 (protein arginine N-methyltransferase 1); experiment: small molecules binding arginine methyltransferase PRMT1 – biochemical, small-molecule microarray, 635 nm fluorescence, primary screen (AID 1088); conditions: higher = more signal;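 note: binding of Prmt1 protein to compounds spotted on small-molecule microarray slides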
[12] = growth effects on S. cerevisiae YJM789 – YJM789 clinical isolate, OD600, 24 h, basal, primary screen (AID 1089); conditions: higher = more signal, called active from +8 up or from −8 down;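 note: growth of clinical yeast isolate S. cerevisiae YJM 789 seeded 1000 cells per well; test concentration not given here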
[13] = S. pombe growth modifiers, basal conditions – strain 972, OD600, 24 h, no modulator, primary screen (AID 1090);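 note: basal condition with compound alone and no growth modifier present; test concentration not given here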; conditions: S. pombe 972 growth, higher = more signal, called active from +8 up or from −8 down
[14] = budding yeast growth modifiers under rapamycin – strain BY4716, OD600, 96 h, primary screen (AID 1091); note: test concentration not given here; conditions: S. cerevisiae BY4716 + rapamycin, higher = more signal, called active from +8 up or from −8 down
[15] = target: Torsin-1A-interacting protein 2 (Homo sapiens) (UniProt Q8NFQ8); experiment: small molecules binding lysate-expressed LULL1 – cell lysate, human LULL1 lysate, 635/667 nm fluorescence, primary screen (AID 1092); conditions: small-molecule microarray, hLULL1 lysate binding, 635 nm fluorescence; higher = more signal;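 note: probe is lysate of COS7 cells overexpressing human LULL1; score merges per-feature 667 nm fluorescence with signal-to-noise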
Chain of Torsin-1A-interacting protein 2 (Homo sapiens) (Q8NFQ8 whole entry, looked up): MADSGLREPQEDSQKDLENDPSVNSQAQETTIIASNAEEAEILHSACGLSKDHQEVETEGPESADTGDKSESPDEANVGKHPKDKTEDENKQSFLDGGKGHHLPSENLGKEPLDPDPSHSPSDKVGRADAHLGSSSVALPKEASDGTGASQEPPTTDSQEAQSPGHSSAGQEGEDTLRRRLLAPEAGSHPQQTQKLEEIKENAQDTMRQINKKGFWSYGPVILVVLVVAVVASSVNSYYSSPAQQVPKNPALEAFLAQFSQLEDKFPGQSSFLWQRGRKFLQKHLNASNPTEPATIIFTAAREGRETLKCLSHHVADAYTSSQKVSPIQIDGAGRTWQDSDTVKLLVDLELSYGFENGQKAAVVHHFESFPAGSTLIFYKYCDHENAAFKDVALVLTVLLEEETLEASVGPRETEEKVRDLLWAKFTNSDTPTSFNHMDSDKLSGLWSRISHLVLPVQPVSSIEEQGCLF

[16] = optical density change of DRC41 E. coli – strain DRC41, OD650, 24 h, E. coli filamentation project, primary screen (AID 1093);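 note: MC1000 strain lacking acrAB efflux and sulA so SOS filamentation is blocked; test concentration not given here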; conditions: E. coli DRC41 growth, higher = more signal, called active from +8 up or from −8 down
[17] = probe aLefty2 binding to arrayed compounds – biochemical, biotinylated probe, 635/667 nm fluorescence, primary screen (AID 1094); conditions: small-molecule microarray, higher = more signal;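 note: score merges spot fluorescence near 667 nm with spot signal-to-noise ratio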
[18] = test system: Noggin (protein binding on small-molecule microarray); experiment: small molecules binding Noggin protein – biochemical, 635/667 nm fluorescence, primary screen (AID 1095); conditions: 635 nm fluorescence, higher = more signal;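 note: score merges 667 nm feature fluorescence with signal to noise over triplicate slides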
[19] = target: Neurogenic locus notch homolog protein 3 (Homo sapiens) (UniProt Q9UM47); experiment: small molecules binding NOTCH3 protein – biochemical, 635/667 nm fluorescence, primary screen (AID 1096); conditions: small-molecule microarray, 635 nm fluorescence, higher = more signal
Chain of Neurogenic locus notch homolog protein 3 (Homo sapiens) (Q9UM47 whole entry, looked up): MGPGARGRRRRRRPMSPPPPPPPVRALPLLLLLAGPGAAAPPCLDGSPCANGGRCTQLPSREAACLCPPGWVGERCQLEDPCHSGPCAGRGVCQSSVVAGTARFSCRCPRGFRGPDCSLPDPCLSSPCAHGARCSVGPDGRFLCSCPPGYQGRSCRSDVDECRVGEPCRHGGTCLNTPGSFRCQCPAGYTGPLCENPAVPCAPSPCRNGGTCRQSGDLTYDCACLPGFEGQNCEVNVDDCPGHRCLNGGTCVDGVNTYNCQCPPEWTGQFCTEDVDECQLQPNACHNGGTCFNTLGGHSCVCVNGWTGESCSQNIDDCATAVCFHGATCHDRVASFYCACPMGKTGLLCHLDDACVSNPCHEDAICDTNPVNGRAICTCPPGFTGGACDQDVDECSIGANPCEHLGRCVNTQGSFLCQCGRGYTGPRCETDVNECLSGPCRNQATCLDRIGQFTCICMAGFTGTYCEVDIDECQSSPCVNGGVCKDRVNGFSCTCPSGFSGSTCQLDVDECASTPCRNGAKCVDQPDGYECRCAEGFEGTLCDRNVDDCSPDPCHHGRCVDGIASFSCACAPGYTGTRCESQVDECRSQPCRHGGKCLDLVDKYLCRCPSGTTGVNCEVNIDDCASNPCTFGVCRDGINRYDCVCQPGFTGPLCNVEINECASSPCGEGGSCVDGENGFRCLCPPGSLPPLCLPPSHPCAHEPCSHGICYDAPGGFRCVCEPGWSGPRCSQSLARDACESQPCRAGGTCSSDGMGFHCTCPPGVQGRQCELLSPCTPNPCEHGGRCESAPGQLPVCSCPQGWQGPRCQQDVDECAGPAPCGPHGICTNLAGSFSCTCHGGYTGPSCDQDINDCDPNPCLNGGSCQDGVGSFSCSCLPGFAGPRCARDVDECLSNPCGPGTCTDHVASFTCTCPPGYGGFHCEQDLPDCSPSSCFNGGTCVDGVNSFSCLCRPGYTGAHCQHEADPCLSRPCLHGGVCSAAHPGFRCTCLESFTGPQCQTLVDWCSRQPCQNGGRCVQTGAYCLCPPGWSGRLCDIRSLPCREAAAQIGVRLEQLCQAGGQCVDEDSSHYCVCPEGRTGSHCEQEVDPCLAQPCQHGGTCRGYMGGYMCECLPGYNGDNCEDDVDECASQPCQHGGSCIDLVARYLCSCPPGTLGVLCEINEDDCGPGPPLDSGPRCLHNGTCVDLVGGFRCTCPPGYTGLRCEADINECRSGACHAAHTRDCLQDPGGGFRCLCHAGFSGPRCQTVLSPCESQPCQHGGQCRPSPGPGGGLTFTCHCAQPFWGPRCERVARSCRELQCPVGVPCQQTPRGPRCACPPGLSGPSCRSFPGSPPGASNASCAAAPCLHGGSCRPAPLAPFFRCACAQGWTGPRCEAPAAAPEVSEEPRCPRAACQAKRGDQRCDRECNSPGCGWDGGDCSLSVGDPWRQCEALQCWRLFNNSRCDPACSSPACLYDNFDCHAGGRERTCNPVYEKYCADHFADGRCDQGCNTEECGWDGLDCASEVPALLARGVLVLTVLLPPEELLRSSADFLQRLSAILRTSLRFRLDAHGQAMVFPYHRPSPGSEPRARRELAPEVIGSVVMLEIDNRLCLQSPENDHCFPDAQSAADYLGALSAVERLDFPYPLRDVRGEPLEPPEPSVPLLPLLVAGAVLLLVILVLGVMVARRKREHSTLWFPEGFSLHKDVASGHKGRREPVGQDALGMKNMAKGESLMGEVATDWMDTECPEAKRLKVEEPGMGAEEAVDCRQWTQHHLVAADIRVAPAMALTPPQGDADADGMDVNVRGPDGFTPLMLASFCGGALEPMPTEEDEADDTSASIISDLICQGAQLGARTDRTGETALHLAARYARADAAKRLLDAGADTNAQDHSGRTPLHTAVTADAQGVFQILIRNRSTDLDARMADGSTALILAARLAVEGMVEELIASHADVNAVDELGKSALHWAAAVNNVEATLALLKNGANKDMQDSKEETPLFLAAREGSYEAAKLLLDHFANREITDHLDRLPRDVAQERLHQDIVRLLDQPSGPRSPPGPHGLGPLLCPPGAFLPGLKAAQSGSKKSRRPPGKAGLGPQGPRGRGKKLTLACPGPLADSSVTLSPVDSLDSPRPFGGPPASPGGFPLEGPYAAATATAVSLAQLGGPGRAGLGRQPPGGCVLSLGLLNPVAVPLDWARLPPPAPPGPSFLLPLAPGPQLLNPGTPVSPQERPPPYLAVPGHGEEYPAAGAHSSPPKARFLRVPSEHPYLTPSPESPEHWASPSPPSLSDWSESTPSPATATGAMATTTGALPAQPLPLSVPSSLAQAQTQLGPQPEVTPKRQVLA

[20] = probe aEGFR binding to arrayed compounds – biochemical, biotinylated probe, 635/667 nm fluorescence, primary screen (AID 1097); conditions: small-molecule microarray, higher = more signal;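 note: probe is a biotinylated anti-EGFR antibody binding compounds printed on slides; score combines fluorescence near 667 nm and signal to noise of each spot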

| SMILES | composite z-score [1] | composite z-score [2] | composite z-score [3] | composite z-score [4] | composite z-score [5] | composite z-score [6] | composite z-score [7] | z-score [8] | composite z-score [9] | composite z-score [10] | composite z-score [11] | z-score [12] | z-score [13] | z-score [14] | composite z-score [15] | z-score [16] | composite z-score [17] | composite z-score [18] | composite z-score [19] | composite z-score [20] |
| --- | --- | --- | --- | --- | --- | --- | --- | --- | --- | --- | --- | --- | --- | --- | --- | --- | --- | --- | --- | --- |
| C#C[C@H]1Oc2ccccc2S(=O)(=O)N2CCC[C@@H]12 | 0.246 | 0.321 | -0.116 | -0.223 | -0.564 | -0.671 | -0.344 | -0.316 (inactive) | 0.0511 | 0.0373 | -0.513 | -0.346 (inactive) | -0.133 (inactive) | -1.55 (inactive) | -0.607 | -0.738 (inactive) | -0.0804 | 0.636 | -0.226 | -0.0564 |
| [N-]=[N+]=Nc1ccccc1C[C@]1(C(=O)N2CCCCC2)N=C(c2ccc(OCCCO)cc2)O[C@H]1c1ccccc1N=[N+]=[N-] | 0.368 | -0.155 | 0.14 | 0.771 | 1.53 | 1.71 | 1.01 | -1.68 (inactive) | 0.991 | -0.305 | 1.56 | 0.0343 (inactive) | -10.4 (active) | 1.51 (inactive) | 3.48 | -0.204 (inactive) | 0.512 | 0.471 | 1.05 | 0.277 |
| C=CCOC(=O)[C@H]1[C@@H]2C(=O)O[C@@H](c3ccccc3)[C@@H](c3ccccc3)N2[C@@H](c2ccc(OCCOC(=O)[C@@H]3C[C@@H]4C(=O)NCC(=O)N4[C@@H]3c3ccc(O)cc3)cc2)[C@]12C(=O)Nc1ccc(I)cc12 | -0.321 | 0.335 | 0.0364 | 0.438 | 0.93 | 1.17 | 1.27 | -0.0667 (inactive) | 0.317 | 0.107 | 1.55 | 0.591 (inactive) | 0.0218 (inactive) | 2.48 (inactive) | 2.57 | -0.375 (inactive) | -0.205 | 1.64 | 1.11 | -0.0788 |
| C=CCC(OC(C)=O)[C@@H]1[C@@H](N(Cc2ccc(-c3cccc(C(F)(F)F)c3)o2)C(=O)c2ccc(C)cc2)c2cc(OCCCO)ccc2N1C(=O)c1ccc2ccccc2n1 (stereo not given in full) | 0.172 | 0.0875 | -0.036 | 0.515 | 0.126 | 0.147 | 0.118 | -0.352 (inactive) | 0.361 | 0.0373 | -0.0077 | -0.269 (inactive) | -0.546 (inactive) | 0.28 (inactive) | 0.42 | 1.44 (inactive) | -0.0286 | 0.605 | 0.309 | -0.147 |
| C=CCC(OC(C)=O)[C@@H]1[C@@H](N(Cc2ccc(-c3ccccc3)cc2)C(=O)c2ccc(C)cc2)c2cc(OCCCO)ccc2N1C(=O)c1ccc2ccccc2n1 (stereo not given in full) | -0.131 | 0.42 | -0.0434 | 0.199 | 0.0291 | 0.676 | -0.325 | -1.24 (inactive) | 0.13 | 0.154 | -0.11 | -2.47 (inactive) | -0.772 (inactive) | -1.15 (inactive) | 0.209 | 1.95 (inactive) | 0.407 | -0.267 | -0.197 | -0.0836 |
| O=C(NCC(O)CO)[C@]1(CCS(=O)(=O)c2ccccc2)N=C(c2ccc(OCCCO)cc2)O[C@@H]1c1ccccc1 (stereo not given in full) | 0.871 | 1.87 | -0.0064 | -0.299 | 0.158 | 2.3 | 1.3 | 0.47 (inactive) | 1.08 | -0.288 | -0.214 | -0.59 (inactive) | -0.149 (inactive) | -0.92 (inactive) | 3.67 | 0.169 (inactive) | -0.0949 | -0.203 | -0.256 | -0.0913 |
| CN(C)CCCCCCNC(=O)[C@@H]1C[C@@H]2C(=O)N[C@@H](Cc3ccccc3)C(=O)N2[C@@H]1c1cccc(OCCO)c1 | 0.0797 | 1.42 | -0.0605 | 0.215 | 0.0438 | 1.42 | 1.33 | 3.59 (inactive) | 0.258 | 0.241 | 1.55 | -1.49 (inactive) | -1.07 (inactive) | -0.567 (inactive) | 2.67 | 0.698 (inactive) | 0.0498 | 1.05 | 1.13 | -0.0492 |
| CCN(CC)c1ccc(N2CC=CC34O[C@@H]5/C=C\CCC(C)OC(=O)C5[C@H]3C(=O)N(CCCCCCO)[C@@H]4C2=O)cc1 (stereo not given in full) | 0.142 | 0.19 | -0.0766 | 0.69 | -0.498 | 0.374 | 1.4 | 0.316 (inactive) | -0.32 | 0.0373 | -0.661 | -0.13 (inactive) | -0.147 (inactive) | 0.252 (inactive) | 0.989 | 0.477 (inactive) | -0.204 | -0.668 | -0.318 | -0.21 |
| CC(C)N1C(=O)c2ccccc2[C@](C)(C(=O)NCCCN(C)C)[C@@H]1c1ccc(CO)cc1 | 0.261 | 1.04 | -0.154 | -0.231 | -0.595 | 0.724 | 1.07 | 1.47 (inactive) | -0.128 | -0.0672 | -0.109 | -0.763 (inactive) | -1.26 (inactive) | -1.36 (inactive) | 2.41 | 0.0321 (inactive) | 0.0071 | -0.818 | -1.28 | -0.22 |
| COC(=O)[C@@]1(Cc2ccc(F)cc2)[C@H]2c3cc(C(=O)N(C)C)n(CCc4c[nH]c5ccc(OC)cc45)c3C[C@H]2CN1C(=O)c1ccccc1 | 1.1 | 1.29 | 0.181 | 0.175 | 1.37 | 0.88 | 1.36 | 1.59 (inactive) | 1.34 | 0.836 | 0.84 | 0.12 (inactive) | -0.331 (inactive) | 0.342 (inactive) | 3.17 | -1.47 (inactive) | 0.809 | -0.682 | 0.0599 | 0.341 |
